The panel holds about 83,000 compounds, 20% with a hit somewhere; the sample as a whole holds those more often.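 Percent growth is the endpoint: 0 to 100 indicates growth inhibition (40 means 60% inhibition), 0 means no net growth, and negative values indicate cell death.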 Unmarked numbers belong to inactive results. The source made the active and inactive calls. The calls were made as follows: active = growth percent below 10; inactive = the rest.
Experiments:
Test in all cases: NCI-60 one-dose screen, 48 h (100 = growth as untreated, 0 = no growth, -100 = all killed)
DU-145 prostate = settings: 10 µM unless noted
K-562 leukemia = settings: 10 µM unless noted
MALME-3M melanoma = settings: 10 µM unless noted
RXF 393 renal = settings: 10 µM unless noted
SF-268 CNS = settings: 10 µM unless noted
SF-295 CNS = settings: 10 µM unless noted
UACC-257 melanoma = settings: 10 µM unless noted
M14 melanoma = settings: 10 µM unless noted
U251 CNS = settings: 10 µM unless noted
PC-3 prostate = settings: 10 µM unless noted
LOX IMVI melanoma = settings: 10 µM unless noted
SK-MEL-28 melanoma = settings: 10 µM unless noted
MDA-MB-231 breast = settings: 10 µM unless noted
SF-539 CNS = settings: 10 µM unless noted
HCT-15 colon = settings: 10 µM unless noted
SNB-19 CNS = settings: 10 µM unless noted
SK-MEL-5 melanoma = settings: 10 µM unless noted
UACC-62 melanoma = settings: 10 µM unless noted
HT29 colon = settings: 10 µM unless noted
SNB-75 CNS = settings: 10 µM

Row | Structure (SMILES) | growth (DU-145 prostate) | growth (K-562 leukemia) | growth (MALME-3M melanoma) | growth (RXF 393 renal) | growth (SF-268 CNS) | growth (SF-295 CNS) | growth (UACC-257 melanoma) | growth (M14 melanoma) | growth (U251 CNS) | growth (PC-3 prostate) | growth (LOX IMVI melanoma) | growth (SK-MEL-28 melanoma) | growth (MDA-MB-231 breast) | growth (SF-539 CNS) | growth (HCT-15 colon) | growth (SNB-19 CNS) | growth (SK-MEL-5 melanoma) | growth (UACC-62 melanoma) | growth (HT29 colon) | growth (SNB-75 CNS)
1 | COc1cc(NCCCCCN)c2ncccc2c1 | 119% | 102% | 99% | 129% | 106% | 112% | 107% | 96.8% | 107% | 108% | 103% | 114% |  |  |  |  |  |  |  | 
2 | COc1cc(Nc2nc(N[C@H]3CCCC[C@@H]3N)nc3cc[nH]c(=O)c23)cc(OC)c1 | 41.7% | 24.6% | 91.6% | 10.9% | 48.1% |  | 7.33% (active) | 40.2% | 44.3% | 44.6% | -66.8% (active) |  | 38.4% | -3.04% (active) | 60.9% | 37.4% | 57.7% | 41.2% |  | 
3 | Cc1[nH]c2ccc(F)cc2c1CCNC(=O)C1CCN(C(=O)c2ccccc2)C1 (stereo unspecified) | 87.6% [25 µM] | 91.9% [25 µM] | 73.3% [25 µM] |  | 85.1% [25 µM] | 96.4% [25 µM] | 99.6% [25 µM] | 98.8% [25 µM] | 92.8% [25 µM] |  |  | 95.1% [25 µM] | 82% [25 µM] | 83% [25 µM] | 93.4% [25 µM] | 93.2% [25 µM] | 82.2% [25 µM] | 93.3% [25 µM] | 101% [25 µM] | 
4 | CN(C)c1ncnc2c1ccn2C1OC(CO)C(O)C1O (stereo unspecified) | 3.87% (active) | 50.4% | 133% | 67.9% | 40.1% |  | 111% | 58.7% | 97% | 13% | 3.02% (active) | 82.5% | 0.0846% (active) | 67.8% | 14.3% | 73.8% | 89.5% | 93.4% |  | 27%
5 | CC1(C)C(=O)/C(=C\c2ccc(C(F)(F)F)cc2)C[C@]2(C)[C@H]3CC[C@@H]4[C@H]5[C@H](C(=O)/C=C/c6ccc(C(F)(F)F)cc6)CC[C@]5(CO)CC[C@@]4(C)[C@]3(C)CC[C@@H]12 | 109% | 86.9% | 96.2% | 103% | 89.7% |  | 101% | 93.1% | 92.8% | 84% |  | 110% | 98.4% | 93.7% |  | 92.6% | 94.1% | 84.3% | 104% | 83.7%
6 | O=C(O)/C=C/C(=O)c1ccc(Cl)cc1 | 109% |  | 110% | 125% | 96.6% | 123% | 93.2% | 101% | 100% | 106% | 105% | 115% | 122% | 107% | 103% | 111% | 107% | 109% | 91.3% | 
7 | O=C1c2c(Cl)c(Cl)c(Cl)c(Cl)c2C(=O)C2(Cl)CC=CCC12Cl (stereo unspecified) | -74.2% (active) |  | -3.27% (active) | -78.3% (active) | -96.2% (active) | 106% | -34.4% (active) | -12% (active) | -30.2% (active) | -55.4% (active) | -84.3% (active) | -58.8% (active) | 18.2% | 48.1% | -74.2% (active) | 13.5% | 57.3% | 32.6% | -39.2% (active) | 
8 | N#Cc1ccc(N2Cc3ccccc3OC3=C2C(=O)c2c(O)ccc(O)c2C3=O)cc1 | -91.8% (active) |  | -56.4% (active) | -50.5% (active) | 7.68% (active) |  |  | -41.9% (active) | 10.2% | -25.6% (active) | -49.7% (active) | -32.2% (active) | -8.93% (active) | -17.5% (active) |  | 27.6% | 59.9% | -26.3% (active) | -62.4% (active) | 76%
9 | Cc1cccc(/C=N/Nc2cc(C)c3cccc(C)c3n2)n1 | 101% | 69.8% |  | 98.2% | 101% |  | 80% | 98.4% | 78.6% | 51.6% | 102% | 94.8% | 90.4% | 88% |  | 92.7% | 66.2% | 87.1% | 84.9% | 119%
10 | Clc1ccc(-c2nc3ccccc3s2)cc1Cl | 112% |  | 114% | 109% | 99.2% | 108% | 114% | 104% | 86.9% | 89% | 88.4% | 106% | 68% | 104% | 96.6% | 93.6% | 89.8% | 88.2% | 97.2% | 
11 | NC(=S)N/N=C1\CCCC(C(F)(F)F)C1 (stereo unspecified) |  | 46.3% | 104% | 123% |  | 100% | 73.2% | 95.6% | 107% | 69.6% | 78% | 111% | 102% | 101% |  | 100% | 116% | 100% |  | 87.3%
12 | CC(=O)Oc1cccc(S(=O)(=O)n2cc(C(=O)C(=O)Nc3ccncc3)c3ccccc32)c1 | 104% |  | 90.4% | 90.8% | 103% | 58.5% | 93.9% | 102% | 93.1% | 81.4% | 86.6% | 104% | 66.1% | 86.7% | 80.1% | 92.9% | 73.5% | 70.8% | 86.1% | 
13 | CN(C)c1nc2c(N)ncnc2n1C1OC(CO)C(O)C1O (stereo unspecified) | 118% |  | 88% | 113% | 105% | 111% | 105% | 102% | 110% | 94.2% | 104% | 122% | 116% | 101% | 104% | 107% | 108% | 99.1% |  | 111%
14 | COc1ccc(-c2ccc(C)n2-c2ccc(-c3nc4cc(Cl)ccc4s3)cc2)cc1 | 112% |  | 102% | 114% | 111% | 96.6% | 107% | 107% | 98.2% | 113% | 95.8% | 125% | 85.8% | 109% | 105% | 103% | 97.9% | 85.2% | 100% | 
15 | O=S1(=O)CCC(N(/N=C/c2ccco2)c2ccccc2)C1 (stereo unspecified) | 111% | 123% |  | 109% | 102% |  | 95.1% | 100% | 99% | 93.1% | 94.1% | 115% | 112% | 98.1% |  | 104% | 103% | 100% | 96.3% | 132%
16 | Nc1cc2c(cc1C(=O)c1cccc(F)c1)OCCO2 | 109% |  | 109% | 104% | 98.4% | 94.5% | 93.4% | 107% | 94% | 94.9% | 95.6% | 105% | 102% | 103% | 93.9% | 97.1% | 109% | 104% | 100% | 
17 | CCCCCCCC/C=C/CCCCCCCC1=NC(C)(C)CN1C(C)(C)CO |  | -58.6% (active) | -12.9% (active) | 13.1% | 53.6% | 86.9% | -28.5% (active) | -84.7% (active) | -68.1% (active) | 44.9% | -100% (active) | -63.9% (active) | 17.5% | 77.1% |  | 57.9% | 4.8% (active) | -25.3% (active) | -57.8% (active) | 38.5%
18 | CC(=O)Nc1nc(N)nc(NC(C)=O)c1N=O | 107% | 124% |  | 135% | 98.7% |  | 113% | 104% | 116% | 99.6% | 94.3% | 115% | 114% | 105% | 104% | 111% | 114% | 109% |  | 109%

From PubChem BioAssay (NCI)
